In PMC7862700, “An all-to-all approach to the identification of sequence-specific readers for epigenetic DNA modifications on cytosine”:

Tests used:
Assay in all cases: DAPPL (digital affinity profiling via proximity ligation, sequencing); 10 mM Tris-HCl pH 7.5, 50 mM NaCl, 1 mM DTT, 4% glycerol, room temperature, 30 min; GST-TFs on glutathione beads, 16-mer random dsDNA library, 0.1% formaldehyde crosslink after washing; high values mean tight binding
[1] = biological target: T1, FEV (Homo sapiens, UniProt Q99581 1-238); conditions: protein: recombinant; tags: N-terminal GST; dsDNA, one strand shown
T1 sequence: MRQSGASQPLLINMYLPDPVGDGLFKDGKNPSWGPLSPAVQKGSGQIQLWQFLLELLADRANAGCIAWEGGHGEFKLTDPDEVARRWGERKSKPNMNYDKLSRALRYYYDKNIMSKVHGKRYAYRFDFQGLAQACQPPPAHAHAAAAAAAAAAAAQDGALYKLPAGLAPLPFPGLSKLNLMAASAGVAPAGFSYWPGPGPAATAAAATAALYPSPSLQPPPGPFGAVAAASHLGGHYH
Outline: (§1)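 A tag-only sample was pooled with DNA-barcoded human transcription factors that had been expressed in yeast as GST fusions and captured on glutathione beads. The pools were incubated for 30 min at room temperature with 200 nmole of a random double-stranded 16-mer DNA library in Tris/NaCl/DTT/glycerol buffer, then washed, crosslinked with 0.1% formaldehyde, proximity-ligated (BsaI/T4 ligase, 1 h, 37 °C), PCR-amplified and sequenced on an Illumina NextSeq500. Binding signal is each hexamer's read frequency for a factor divided by its frequency for the tag-only sample.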

[2] = biological target: ETV5 (Homo sapiens, UniProt P41161 1-510); conditions: protein: recombinant; tags: N-terminal GST; dsDNA, one strand shown
Outline: as §1

[3] = biological target: HSF1 (Homo sapiens, UniProt Q00613 1-529); conditions: protein: recombinant; tags: N-terminal GST; chain copies: 3; dsDNA, one strand shown
Outline: as §1

[4] = biological target: T2, SPIC (Homo sapiens, UniProt Q8N5J4 1-248); conditions: protein: recombinant; tags: N-terminal GST; dsDNA, one strand shown
T2 sequence: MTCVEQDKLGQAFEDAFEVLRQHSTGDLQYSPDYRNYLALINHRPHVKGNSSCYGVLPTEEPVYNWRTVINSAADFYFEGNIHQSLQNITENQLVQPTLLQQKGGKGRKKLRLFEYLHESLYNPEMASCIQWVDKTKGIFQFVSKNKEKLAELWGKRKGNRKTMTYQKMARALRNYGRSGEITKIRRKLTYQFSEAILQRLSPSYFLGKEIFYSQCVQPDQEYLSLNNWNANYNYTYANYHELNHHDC
Outline: as §1

[5] = biological target: ELF4 (Homo sapiens, UniProt Q99607 1-663); conditions: protein: recombinant; tags: N-terminal GST; dsDNA, one strand shown
Outline: as §1

[6] = biological target: T3, ELK4 (Homo sapiens, UniProt P28324-2 1-405); conditions: protein: recombinant; tags: N-terminal GST; dsDNA, one strand shown
T3 sequence: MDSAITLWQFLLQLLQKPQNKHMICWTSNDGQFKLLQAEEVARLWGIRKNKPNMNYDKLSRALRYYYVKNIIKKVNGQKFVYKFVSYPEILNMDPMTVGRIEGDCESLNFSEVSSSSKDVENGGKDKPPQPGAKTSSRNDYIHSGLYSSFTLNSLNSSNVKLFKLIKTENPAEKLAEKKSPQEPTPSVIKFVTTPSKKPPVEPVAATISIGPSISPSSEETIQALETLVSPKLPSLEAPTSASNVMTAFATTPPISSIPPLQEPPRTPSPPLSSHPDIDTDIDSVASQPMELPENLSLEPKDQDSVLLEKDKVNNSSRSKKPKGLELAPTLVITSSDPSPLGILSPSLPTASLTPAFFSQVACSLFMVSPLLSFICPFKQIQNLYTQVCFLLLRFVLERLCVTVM
Outline: as §1

[7] = biological target: T4, ETV2 (Homo sapiens, UniProt O00321 1-342); conditions: protein: recombinant; tags: N-terminal GST; dsDNA, one strand shown
T4 sequence: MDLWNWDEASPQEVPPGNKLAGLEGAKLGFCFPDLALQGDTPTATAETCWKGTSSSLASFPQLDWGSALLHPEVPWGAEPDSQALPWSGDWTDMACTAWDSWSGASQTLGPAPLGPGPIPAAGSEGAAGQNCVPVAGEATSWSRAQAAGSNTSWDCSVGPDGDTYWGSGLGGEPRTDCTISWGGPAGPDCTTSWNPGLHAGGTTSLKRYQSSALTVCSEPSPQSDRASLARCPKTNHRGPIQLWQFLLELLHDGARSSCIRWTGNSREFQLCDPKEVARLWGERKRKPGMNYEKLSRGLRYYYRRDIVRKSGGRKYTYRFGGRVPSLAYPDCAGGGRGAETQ
Outline: as §1

[8] = biological target: T5, ELF3 (Homo sapiens, UniProt P78545 1-371); conditions: protein: recombinant; tags: N-terminal GST; dsDNA, one strand shown
T5 sequence: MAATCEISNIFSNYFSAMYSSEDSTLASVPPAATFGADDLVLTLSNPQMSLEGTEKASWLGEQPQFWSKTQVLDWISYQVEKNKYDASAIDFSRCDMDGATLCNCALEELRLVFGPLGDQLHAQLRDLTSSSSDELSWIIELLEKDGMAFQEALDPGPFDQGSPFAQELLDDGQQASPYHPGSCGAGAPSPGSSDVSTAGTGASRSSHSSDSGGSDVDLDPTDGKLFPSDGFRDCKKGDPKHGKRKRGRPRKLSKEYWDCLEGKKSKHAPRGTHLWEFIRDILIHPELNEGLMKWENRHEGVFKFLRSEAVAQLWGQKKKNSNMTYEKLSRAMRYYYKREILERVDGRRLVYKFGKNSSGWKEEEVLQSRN
Outline: as §1

[9] = biological target: CRX (Homo sapiens, UniProt O43186 1-299); conditions: protein: recombinant; tags: N-terminal GST; dsDNA, one strand shown
Outline: as §1

[10] = biological target: ETV1 (Homo sapiens, UniProt P50549 1-477); conditions: protein: recombinant; tags: N-terminal GST; dsDNA, one strand shown
Outline: as §1

Chain of CRX (O43186 whole entry): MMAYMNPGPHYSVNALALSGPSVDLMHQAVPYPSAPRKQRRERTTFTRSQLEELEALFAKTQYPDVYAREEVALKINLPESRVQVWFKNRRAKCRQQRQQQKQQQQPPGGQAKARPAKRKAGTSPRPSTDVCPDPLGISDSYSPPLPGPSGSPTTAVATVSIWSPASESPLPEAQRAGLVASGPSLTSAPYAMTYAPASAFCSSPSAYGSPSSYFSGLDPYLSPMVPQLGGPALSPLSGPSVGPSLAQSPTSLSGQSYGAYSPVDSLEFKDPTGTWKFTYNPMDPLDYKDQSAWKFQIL
Chain of ETV1 (P50549 whole entry): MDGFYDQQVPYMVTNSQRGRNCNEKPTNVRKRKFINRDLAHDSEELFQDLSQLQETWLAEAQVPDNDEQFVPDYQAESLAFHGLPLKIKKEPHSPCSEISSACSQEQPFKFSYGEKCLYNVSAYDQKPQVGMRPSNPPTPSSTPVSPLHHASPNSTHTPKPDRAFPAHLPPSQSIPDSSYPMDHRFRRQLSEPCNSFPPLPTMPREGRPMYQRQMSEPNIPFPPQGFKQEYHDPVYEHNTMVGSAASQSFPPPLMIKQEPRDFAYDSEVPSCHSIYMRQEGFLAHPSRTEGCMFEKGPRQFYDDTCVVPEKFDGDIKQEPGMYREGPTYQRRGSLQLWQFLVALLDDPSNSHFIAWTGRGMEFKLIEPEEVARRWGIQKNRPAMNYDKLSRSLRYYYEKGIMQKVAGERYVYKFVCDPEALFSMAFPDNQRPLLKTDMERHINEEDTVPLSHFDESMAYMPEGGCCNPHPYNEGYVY
Chain of ELF4 (Q99607 whole entry): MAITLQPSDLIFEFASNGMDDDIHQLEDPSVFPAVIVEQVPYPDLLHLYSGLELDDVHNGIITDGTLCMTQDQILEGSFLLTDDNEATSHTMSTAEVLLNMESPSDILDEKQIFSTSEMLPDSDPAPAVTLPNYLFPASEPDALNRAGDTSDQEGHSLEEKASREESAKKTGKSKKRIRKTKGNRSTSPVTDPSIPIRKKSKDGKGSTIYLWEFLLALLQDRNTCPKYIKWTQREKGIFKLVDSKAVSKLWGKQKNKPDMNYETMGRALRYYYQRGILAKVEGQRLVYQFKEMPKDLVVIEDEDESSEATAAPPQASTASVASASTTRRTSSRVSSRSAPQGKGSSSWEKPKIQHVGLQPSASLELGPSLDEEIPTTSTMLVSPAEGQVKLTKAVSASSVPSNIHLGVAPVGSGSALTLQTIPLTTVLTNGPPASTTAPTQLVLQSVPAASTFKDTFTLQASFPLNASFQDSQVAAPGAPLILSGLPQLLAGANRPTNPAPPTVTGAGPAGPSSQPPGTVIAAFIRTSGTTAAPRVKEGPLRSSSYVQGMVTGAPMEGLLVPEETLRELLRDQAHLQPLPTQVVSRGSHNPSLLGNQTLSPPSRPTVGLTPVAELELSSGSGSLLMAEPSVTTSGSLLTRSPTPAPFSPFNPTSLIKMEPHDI
Chain of ETV5 (P41161 whole entry): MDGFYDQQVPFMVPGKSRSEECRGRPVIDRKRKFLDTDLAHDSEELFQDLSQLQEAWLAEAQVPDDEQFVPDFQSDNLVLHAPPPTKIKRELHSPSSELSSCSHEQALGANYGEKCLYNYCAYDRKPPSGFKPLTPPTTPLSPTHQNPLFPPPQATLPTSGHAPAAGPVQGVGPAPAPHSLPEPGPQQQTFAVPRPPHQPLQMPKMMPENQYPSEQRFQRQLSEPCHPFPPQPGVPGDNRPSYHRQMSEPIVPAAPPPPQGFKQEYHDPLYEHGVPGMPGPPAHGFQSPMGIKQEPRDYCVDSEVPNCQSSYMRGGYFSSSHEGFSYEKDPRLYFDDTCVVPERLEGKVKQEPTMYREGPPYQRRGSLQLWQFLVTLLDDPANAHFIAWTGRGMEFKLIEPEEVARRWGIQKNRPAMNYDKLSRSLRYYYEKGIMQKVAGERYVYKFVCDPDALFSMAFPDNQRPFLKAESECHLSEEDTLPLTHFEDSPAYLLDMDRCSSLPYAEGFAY
Chain of HSF1 (Q00613 whole entry): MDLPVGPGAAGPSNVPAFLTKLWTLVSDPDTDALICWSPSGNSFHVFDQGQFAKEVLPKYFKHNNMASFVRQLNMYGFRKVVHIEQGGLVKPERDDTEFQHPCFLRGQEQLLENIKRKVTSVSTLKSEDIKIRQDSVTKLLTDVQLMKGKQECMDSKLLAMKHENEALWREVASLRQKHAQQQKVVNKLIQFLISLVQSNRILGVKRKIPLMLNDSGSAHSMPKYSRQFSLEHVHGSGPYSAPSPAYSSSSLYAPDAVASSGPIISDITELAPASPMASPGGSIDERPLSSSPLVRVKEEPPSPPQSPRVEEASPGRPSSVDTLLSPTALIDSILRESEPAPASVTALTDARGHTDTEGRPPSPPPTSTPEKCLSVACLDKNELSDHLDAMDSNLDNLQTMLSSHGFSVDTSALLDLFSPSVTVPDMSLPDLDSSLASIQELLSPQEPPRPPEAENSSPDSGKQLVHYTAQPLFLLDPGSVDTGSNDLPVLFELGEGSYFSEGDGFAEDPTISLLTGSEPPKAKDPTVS

TCGCCC
binding signal [1]: 1.3 fold enrichment (6-mer frequency, TF over GST control) | binding signal [2]: 1.24 fold enrichment (6-mer frequency, TF over GST control) | binding signal [3]: 1.09 fold enrichment (6-mer frequency, TF over GST control) | binding signal [4]: 1.49 fold enrichment (6-mer frequency, TF over GST control) | binding signal [5]: 1.23 fold enrichment (6-mer frequency, TF over GST control) | binding signal [6]: 1.19 fold enrichment (6-mer frequency, TF over GST control) | binding signal [7]: 1.19 fold enrichment (6-mer frequency, TF over GST control) | binding signal [8]: 1.22 fold enrichment (6-mer frequency, TF over GST control) | binding signal [9]: 1.07 fold enrichment (6-mer frequency, TF over GST control) | binding signal [10]: 1.26 fold enrichment (6-mer frequency, TF over GST control)
